About 14,000 (4.5%) of roughly 310,000 compounds showed an effect of 50% or more. Effects have a minus sign here. Shown is part of a subset that was picked to be rich in strong results.
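Further: peak tail current of the secondary pulse compared with the same well before compound.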

Sequence of human ether-à-go-go-related gene (hERG) potassium channel (Q12809 whole entry, looked up): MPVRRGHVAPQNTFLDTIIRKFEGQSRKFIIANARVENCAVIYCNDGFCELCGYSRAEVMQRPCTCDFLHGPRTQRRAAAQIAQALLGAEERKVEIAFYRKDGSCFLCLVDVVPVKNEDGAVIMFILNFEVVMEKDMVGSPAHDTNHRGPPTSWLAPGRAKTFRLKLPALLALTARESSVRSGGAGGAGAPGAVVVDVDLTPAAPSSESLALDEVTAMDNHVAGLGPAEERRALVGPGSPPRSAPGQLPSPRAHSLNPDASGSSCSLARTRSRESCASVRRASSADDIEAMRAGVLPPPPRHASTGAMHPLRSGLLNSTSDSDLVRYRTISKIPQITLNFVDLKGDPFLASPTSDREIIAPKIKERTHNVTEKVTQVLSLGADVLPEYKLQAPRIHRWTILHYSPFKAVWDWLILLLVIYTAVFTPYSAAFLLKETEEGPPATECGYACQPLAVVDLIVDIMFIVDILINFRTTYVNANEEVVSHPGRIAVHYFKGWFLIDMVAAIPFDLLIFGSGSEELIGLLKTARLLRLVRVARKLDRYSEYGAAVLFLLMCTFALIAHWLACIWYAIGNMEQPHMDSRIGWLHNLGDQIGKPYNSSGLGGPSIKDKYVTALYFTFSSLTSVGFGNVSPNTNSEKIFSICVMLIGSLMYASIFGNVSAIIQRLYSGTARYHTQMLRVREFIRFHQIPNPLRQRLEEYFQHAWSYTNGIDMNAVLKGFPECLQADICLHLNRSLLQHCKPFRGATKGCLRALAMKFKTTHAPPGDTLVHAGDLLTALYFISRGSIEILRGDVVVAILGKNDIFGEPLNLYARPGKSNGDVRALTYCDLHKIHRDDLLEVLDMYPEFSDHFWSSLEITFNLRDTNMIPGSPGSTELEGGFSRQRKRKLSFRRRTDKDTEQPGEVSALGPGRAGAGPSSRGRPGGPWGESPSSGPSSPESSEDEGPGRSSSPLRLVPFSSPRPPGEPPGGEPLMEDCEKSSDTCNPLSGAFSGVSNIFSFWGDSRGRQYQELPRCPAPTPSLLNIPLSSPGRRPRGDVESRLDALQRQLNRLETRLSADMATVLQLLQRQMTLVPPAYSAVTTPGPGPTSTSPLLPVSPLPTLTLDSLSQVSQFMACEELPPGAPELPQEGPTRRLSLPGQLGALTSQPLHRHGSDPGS

This assay concerns the target human ether-à-go-go-related gene (hERG) potassium channel (human, UniProt Q12809). Description: primary screen, population patch clamp on CHO cells stably expressing hERG; higher = less effect of the substance.
`CC(C)CN1CCC(C(=O)NCC2CCCO2)CC1.O=C(O)C(=O)O` (centres unmarked): the “hERG current change (%, negative = inhibition) at 10uM” value is -3.21%.
For `OC(COc1ccc(OCc2ccccc2)cc1)CN1CCOCC1` (centres unmarked) the value was -17%; for `CCn1cc(CN2CCc3c([nH]c4ccccc34)C2c2ccc(F)c(OC)c2)c(C)n1` (centres unmarked), 6.94%.
Consider `COCCSc1nnc(NC(=O)c2cc(C(=O)OC)cc([N+](=O)[O-])c2)s1`, for which the “hERG current change (%, negative = inhibition) at 10uM” value was 11.4%.
Turning to `COc1ccccc1N1CCN(C(=O)CN(c2ccc(C)c(C)c2)S(C)(=O)=O)CC1`, the “hERG current change (%, negative = inhibition) at 10uM” value was found to be -6.02%.
For `S=C(Nc1ccc(Oc2ccccc2)cc1)N(CCCN1CCOCC1)Cc1ccccn1` the value was -70%; for `C=C1C(C(=O)N2CCOCC2)C1C(=O)N1CCOCC1` (centres unmarked), 5.16%.
The figure for `CC(=O)c1c(N)n(C)c(=O)n(C)c1=O` is -4.24%; for `COc1ccccc1N1CCN(C2CCCN(Cc3c(F)cccc3F)C2)CC1` (centres unmarked) it is -16.3%.
For `CC(=O)Nc1ccc(NC(=O)C(C)OC(=O)c2c(C)nn(-c3ccccc3)c2Cl)cc1` (centres unmarked) the value was -14.8%; for `CCOc1cc(S(=O)(=O)NCc2ccccc2)c(OCC)cc1-n1cnnn1`, -14.3%.
Consider `COc1ccc(C2c3ccc(O)cc3Oc3ncn(Cc4ccccc4)c(=N)c32)cc1OC` (centres unmarked), for which the “hERG current change (%, negative = inhibition) at 10uM” value was -51.7%.
The figure for `CC1CCCN(CCCNC(=O)c2coc3nc4ccccc4nc23)C1` (centres unmarked) is -5.67%.
For `CCN(CC)S(=O)(=O)c1ccc(C)c(NC(=O)CNCc2ccccc2OC)c1.O=C(O)C(=O)O` the value was -37.7%; for `Cc1ccc(C)c(CSc2ncccc2C(=O)O)c1`, 6.29%; for `COCCNC(=O)C1CCN(C(=O)C2CC(=O)N(c3ccc(C)cc3)C2)CC1` (centres unmarked), 7.39%.
As to `Cl.Clc1cccc(-c2ccc(CNCc3ccccn3)o2)c1`, the “hERG current change (%, negative = inhibition) at 10uM” value was -16.2%.
The figure for `Cc1ccc(S(=O)(=O)NCCC2(C(C)C)CCOC(C)(C)C2)cc1` (centres unmarked) is -17.9%.
For `O/N=C1\CCCc2c1nc(-c1ccccc1F)n2O` the value was 26.1%; for `COc1cc(-c2nnc(SCC3(c4ccc(Br)cc4)OCCO3)o2)cc(OC)c1OC`, -9.92%; for `COc1ccc(-n2c(/C=C/c3ccc4c(c3)OCO4)nc3ccccc3c2=O)cc1`, -55.3%.
The figure for `COc1cccc(OCc2nnc(SCC(=O)NCc3ccco3)n2C)c1` is -0.586%.
For the molecule `CC1Cc2ccccc2N1C(=O)CN1CCC(n2nnc3cc(C(F)(F)F)ccc32)CC1` (centres unmarked), the “hERG current change (%, negative = inhibition) at 10uM” value is -67.2%.
In the case of `CCN(CC(=O)NCc1cccs1)S(=O)(=O)c1c(F)cccc1F`, the “hERG current change (%, negative = inhibition) at 10uM” value is listed as 0.594%.
For `COc1cccc(N2CCN(C(=O)c3cccnc3)CC2)c1` the value was 11.2%; for `Cc1ccn2cc(-c3cccc(NC(=O)c4cccs4)c3)nc2c1`, -48.7%.
The figure for `O=C(NC(=S)NN1CCCCC1c1cccnc1)c1ccc(Cl)cc1Cl` (centres unmarked) is -6.98%; for `CN(C)CCN(Cc1cc2cc3c(cc2[nH]c1=O)OCO3)C(=S)NCc1ccco1` it is -11.4%.
As for `O=Cc1ccc(OCCCOc2cccc3cccnc23)cc1`, the “hERG current change (%, negative = inhibition) at 10uM” value is -54.3%.
The figure for `CCN(CC)CCNC(=O)c1sc2nc(-c3ccccc3)cn2c1C` is -67.4%; for `C/C(=N\NC(=O)c1ccccn1)c1ccc(Cl)cc1` it is 5.74%; for `O=C(NCCc1ccco1)c1nn(Cc2ccccc2)c(=O)c2ccccc12` it is 10.3%.
Turning to `O=C(NCCc1ccc(Cl)cc1)/C(=C/c1cccnc1)NC(=O)c1ccccc1`, the “hERG current change (%, negative = inhibition) at 10uM” value is listed as -70.9%.
For `CCOC(=O)COc1ccc(C(=O)Nc2cccc(Cl)c2C)cc1` the value was 18.9%; for `Cc1oc(-c2ccccc2F)nc1CN1CCC(C(=O)NCc2cccs2)CC1`, -63.7%.
For `CCn1nc([N+](=O)[O-])c2c(-c3nc4ccccc4o3)c(N)n(CCCOC)c2c1=O` the value was 14.5%; for `O=C(O)c1cn(-c2ccccc2)nc1-c1cccnc1`, -1.94%; for `O=c1/c(=C/c2ccco2)sc2nc(-c3ccccc3Br)nn12`, 12.7%.
The figure for `C/C(=N\NC(=O)c1nnn(-c2nonc2N)c1CSc1ccccc1)c1ccc2c(c1)OCO2` is 17.5%; for `CCOC(=O)N1CCN(C(=O)COC(=O)CSc2cc(C)c(Br)cc2C)CC1` it is -38.5%; for `CC(=O)CCS(=O)(=O)c1ccc(C)c(C)c1` it is 1.19%.
For the molecule `Nc1c(C(=O)Nc2ccccc2F)sc2nc(-c3cccnc3)ccc12`, the “hERG current change (%, negative = inhibition) at 10uM” value came out at 20.9%.
The figure for `CCOC(=O)C1CCCN(S(=O)(=O)c2ccc(-n3cnnn3)c(C)c2)C1` (centres unmarked) is -11.3%.
For `COC(=O)c1ccc2c(c1)C(C)(C)C(/C=C/c1ccc(OC)c(OC)c1OC)=[N+]2C.[I-]` the value was -2.88%; for `O=C(Nc1ccc(N2CCOCC2)nc1)c1ccc(Cl)cc1`, -11.5%.
As for `COc1ccc(Nc2nc(Nc3ccc(OC)cc3)nc(-n3[nH]c(=O)c(C)c3C)n2)cc1`, the “hERG current change (%, negative = inhibition) at 10uM” value is listed as -10.1%.
The figure for `O=c1c(C=NCc2cccs2)c(O)n(C2CCCCC2)c(=O)n1C1CCCCC1` is 8.72%; for `O=C(COC(=O)c1cccnc1Cl)c1ccccc1` it is -4.84%.
For `S=C(Nc1ccccc1Cl)N(CCCN1CCOCC1)Cc1ccco1` the value was 0.554%; for `O=C(CN1CCN(C(c2ccccc2)c2ccccc2)CC1)N1CCOCC1.O=C(O)C(=O)O`, -22.3%.
For `O=C(Nc1ccc(OC(F)(F)F)cc1)N1CCN(c2ccnc3cc(Cl)ccc23)CC1` the value was -72.1%.
On to `CC1CC(C)CN(CCCNC(=O)c2nn(C)c3c2CS(=O)(=O)c2ccccc2-3)C1` (centres unmarked), for which the “hERG current change (%, negative = inhibition) at 10uM” value is -64.2%.
In the case of `COc1ccc(CCNC(=O)/C(=C/c2cccnc2)NC(=O)c2ccccc2)cc1OC`, the “hERG current change (%, negative = inhibition) at 10uM” value is on record as -3.35%.
Turning to `CCCCCCCC1c2c(c(C)c(C)oc2=O)Oc2c(C)c(C)oc(=O)c21`, the “hERG current change (%, negative = inhibition) at 10uM” value was determined as 11.9%.
For `COc1ccc(CCNC(=O)C2CCN(S(=O)(=O)c3ccc(-n4cnnn4)cc3)CC2)cc1OC` the value was -13%; for `Cc1cccc(-c2nnc(SCC#N)n2Cc2ccccc2)c1`, -66.6%.
The figure for `C=C[C@H]1CN2CC[C@H]1C[C@H]2[C@H](O)c1ccnc2ccccc12` is -34%; for `Cc1ccc(OCCC(=O)Nc2ccc(F)c(Cl)c2)cc1` it is 5.65%.
For `O=C(Nc1c2c(nc3ccccc13)CCCC2)c1cccc([N+](=O)[O-])c1` the value was -5.85%; for `CC1CCN(CCNC(=S)Nc2ccc(Cl)cc2)CC1`, -65.7%.
Turning to `Cc1cccc(/C=C/C(=O)c2cc(Br)ccc(=O)c2O)c1`, the “hERG current change (%, negative = inhibition) at 10uM” value is given as 16.7%.
The figure for `CC1CN(C(=O)CCC(=O)NCc2ccc(Cl)cc2)c2ccccc2O1` (centres unmarked) is -53.6%.
For `CCN1CC2([N+](=O)[O-])CC=C(Cl)C([N+](=O)[O-])(C1)C2` (centres unmarked) the value was 13.9%; for `O=S(=O)(c1cccs1)N1CCN(c2ccccc2Cl)CC1`, 9.51%; for `Cc1ccc(CSCCNC(=O)c2ccccc2)cc1`, -13.6%.
The figure for `CN1/C(=C\C=Nc2ccc3ccccc3c2)C(C)(C)c2ccccc21` is -74.8%; for `CCOc1nc(NCCc2ccc(OC)c(OC)c2)nc(N2CCN(c3ccc(OC)cc3)CC2)n1` it is -3.79%.
On to `CN1CCC(=O)N([C@H](CSc2ccc(Br)cc2)Cc2ccccc2)CC1`, for which the “hERG current change (%, negative = inhibition) at 10uM” value is listed as -64.8%.
The figure for `NC(=O)C1CCCN(C(=O)c2ccc3nc(Cc4cccc(Cl)c4)oc3c2)C1` (centres unmarked) is -11.5%; for `CN(C)/C=C/C(=O)c1ncc(C(F)(F)F)cc1Cl` it is 8.95%.
For `CC(=O)c1cc(CN2CCN(CCC(C)C)C(CCO)C2)cs1` (centres unmarked), the “hERG current change (%, negative = inhibition) at 10uM” value was -5.53%.
The figure for `CCOC(=O)N1CCC(n2c(SCC(=O)N3CCC(C)CC3)nc3ccccc3c2=O)CC1` is -47.9%; for `CC(=O)N1CCN(c2ccnc3cc(Cl)ccc23)CC1` it is -50.4%; for `COC(=O)c1c(NC(=O)COC(=O)c2ccc(NC(=O)CC#N)cc2)sc2c1CCCCC2` it is 17.6%.
For `COCCN1CN=C(Nc2nc3ccccc3o2)NC1` the value was 13.5%; for `COc1ccc(CN2CCN(C(C)C)C(CCO)C2)cc1Cn1cccn1` (centres unmarked), 8.43%; for `CN(C(=O)c1cc(COc2ccc(F)c(F)c2)on1)C1CCOC1` (centres unmarked), -13.1%.
The figure for `CCN(CC)S(=O)(=O)c1ccc(N2CCCC2)c(C(=O)OCC(=O)N2CCCC2)c1` is -3.73%.
With `Cc1ccccc1C(=O)O/N=C1\CCS(=O)(=O)c2sccc21`, the “hERG current change (%, negative = inhibition) at 10uM” value was determined as 8.17%.
For `COC(=O)c1c(C)oc2ccc(NS(=O)(=O)c3cccs3)cc12` the value was -2.42%; for `Fc1ccc(N2CN(Cc3cccnc3)CNC2=S)cc1`, 10.7%.
The figure for `CN(c1ccc(C(=O)N2CCN(Cc3ccccc3)CC2)cc1)S(=O)(=O)c1ccc(Cl)cc1` is -24.9%.
Take `C=CCNC(=O)c1ccc(Cl)cc1Cl`: the “hERG current change (%, negative = inhibition) at 10uM” value was 11.8%.
For `Cc1ccccc1CN1C[C@@H]2C[C@@H](c3cn(C)nc3-c3ccccc3)N3CCC[C@@]23C1=O` the value was 3.15%; for `O=C(Nc1ccc(-c2nnn(CC(=O)N3CCN(C(=O)c4ccco4)CC3)n2)cc1)c1ccc(F)cc1`, 3.09%; for `Cc1cccc(CSCCNC(=O)c2ccc(CN3CCOCC3)cc2)c1`, -28.3%.

The values above are taken from article PMC4336329 (PLoS ONE, 2015).
